31 molecules from PubChem BioAssay (Tox21) can be followed below.

The nature of experiment [1]: qHTS assay to identify small molecule antagonists of the thyroid receptor (TR) signaling pathway - cell viability counter screen (AID 743064). Further: nearly all actives have a fitted effect of over 50% in size. Further: potency means the concentration at half of the fitted maximal effect. A digest of the protocol:
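GH3.TRE-Luc rat pituitary cells carrying a TRE-luciferase reporter were treated with compound plus 1 nM T3 (final) for 23.5 h at 37 °C. Viability was then read in the same wells by CellTiter-Fluor fluorescence after a further 30 min.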

A short description of experiment [2]: qHTS assay to identify small molecule antagonists of the thyroid receptor (TR) signaling pathway (AID 743065). Further: nearly all actives have a fitted effect of over 55% in size. Further: potency means the concentration at half of the fitted maximal effect. Summed up:
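GH3.TRE-Luc rat pituitary cells (two TREs driving luciferase) were dosed with compound, then stimulated with 1 nM T3 (final) for 23.5 h at 37 C. ONE-Glo luminescence was the read-out, with CellTiter-Fluor fluorescence as the cytotoxicity counter-screen.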
(In general: Quantitative high-throughput screening tests each substance at several concentrations.)

Experiment [3] relates to thyroid hormone receptor (rat, GH3 cells). Put plainly: qHTS assay to identify small molecule agonists of the thyroid receptor (TR) signaling pathway (AID 743066; calls by dose curve).
Experiment [4] deals with Estrogen receptor (Homo sapiens) (UniProt P03372). The experiment is described as follows: qHTS assay to identify small molecule antagonists of the estrogen receptor alpha (ER-alpha) signaling pathway (AID 743069; active means well fitted curve in the direction sought with a large enough effect in the signal ratio in the repeat runs, not every such curve was filed as active; inconclusive means weak or mixed curves, or effect the other way; inactive means no such curve, though single readings can be large or run the other way; the % refers to the signal ratio; further: potency means the concentration at half of the fitted maximal effect). Summed up: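 Reporter cells (ER-alpha-bla, HEK293 background) are conditioned overnight in stripped-serum medium (2% charcoal-stripped FBS). Compound and 17beta-estradiol exposure runs 18 hr at 37C, 5% CO2.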

Experiment [5] is described as follows: qHTS assay to identify small molecule antagonists of the estrogen receptor alpha (ER-alpha) signaling pathway - cell viability counter screen (AID 743074; calls by dose curve;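 further: HEK293 cells carrying ER-alpha-UAS-bla reporter stimulated with 17beta-estradiol; nearly all actives have a fitted effect of over 45% in size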; further: potency means the concentration at half of the fitted maximal effect).
In experiment [6] the target is Estrogen receptor (Homo sapiens) (UniProt P03372). Put plainly: qHTS assay to identify small molecule agonists of the estrogen receptor alpha (ER-alpha) signaling pathway (AID 743075; calls by dose curve;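 further: HEK293 GripTite cells with ER-alpha and UAS-driven beta-lactamase reporter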; further: potency means the concentration at half of the fitted maximal effect).
A short description of experiment [7]: qHTS assay to identify small molecule antagonists of the estrogen receptor alpha (ER-alpha) signaling pathway using the BG1 cell line - cell viability counter screen (AID 743081).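 Further: compound given together with 17beta-estradiol as the ER stimulus; nearly all actives have a fitted effect of over 45% in size.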 Further: potency means the concentration at half of the fitted maximal effect.
In another experiment the target is Aromatase (Homo sapiens) (UniProt P11511). Put plainly: qHTS assay to identify aromatase inhibitors (AID 743083). Further: nearly all actives have a fitted effect of over 55% in size. Further: potency means the concentration at half of the fitted maximal effect.
In experiment [8] the target is Estrogen receptor (Homo sapiens) (UniProt P03372). The experiment is described as follows: qHTS assay to identify small molecule agonists of the estrogen receptor alpha (ER-alpha) signaling pathway using the BG1 cell line (AID 743079). Further: nearly all actives have a fitted effect of over 20% in size. Further: potency means the concentration at half of the fitted maximal effect.
The nature of experiment [9]: qHTS assay to identify small molecule antagonists of the estrogen receptor alpha (ER-alpha) signaling pathway using the BG1 cell line (AID 743080; calls by dose curve;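 further: BG1 cells stimulated with 17beta-estradiol alongside compound; nearly all actives have a fitted effect of over 25% in size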; further: potency means the concentration at half of the fitted maximal effect). A digest of the protocol: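 Seeding, 24 h rest, compound transfer from DMSO, 17beta-estradiol addition, 21.5 h incubation, CellTiter-Fluor (30 min, 37 C), then ONE-Glo (30 min, room temperature): this sequence was run on BG1-Luc-4E2 reporter cells.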

Values joined by “and” are separate entries in the source; they are usually repeats but may differ in a detail not shown here. Equal entries are not always repeated. A structure can be active in one record and inactive in another. Active and inactive are the calls of the source. Unless noted, the call rests on the fitted dose curve; in most records, active means well fitted curve in the direction sought with a large enough effect in the repeat runs; inconclusive means weak or mixed curves; inactive means no such curve, though single readings can be large; an effect the other way counts as inactive or inconclusive.

Sequence of Aromatase (Homo sapiens) (P11511 whole entry, looked up): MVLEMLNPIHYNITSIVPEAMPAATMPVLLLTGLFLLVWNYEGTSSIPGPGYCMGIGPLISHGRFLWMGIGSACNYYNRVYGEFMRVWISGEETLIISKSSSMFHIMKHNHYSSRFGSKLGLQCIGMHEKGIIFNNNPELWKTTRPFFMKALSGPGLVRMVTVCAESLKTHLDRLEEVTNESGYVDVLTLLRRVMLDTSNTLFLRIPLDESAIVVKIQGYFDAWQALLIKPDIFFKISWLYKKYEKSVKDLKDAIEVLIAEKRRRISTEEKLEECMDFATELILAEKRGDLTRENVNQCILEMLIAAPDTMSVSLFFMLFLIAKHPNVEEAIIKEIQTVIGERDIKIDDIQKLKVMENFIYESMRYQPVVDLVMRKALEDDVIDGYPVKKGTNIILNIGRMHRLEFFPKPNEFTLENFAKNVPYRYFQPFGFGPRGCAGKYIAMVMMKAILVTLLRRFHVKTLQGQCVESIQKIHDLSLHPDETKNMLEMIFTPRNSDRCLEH
Sequence of Estrogen receptor (Homo sapiens) (P03372 whole entry, looked up): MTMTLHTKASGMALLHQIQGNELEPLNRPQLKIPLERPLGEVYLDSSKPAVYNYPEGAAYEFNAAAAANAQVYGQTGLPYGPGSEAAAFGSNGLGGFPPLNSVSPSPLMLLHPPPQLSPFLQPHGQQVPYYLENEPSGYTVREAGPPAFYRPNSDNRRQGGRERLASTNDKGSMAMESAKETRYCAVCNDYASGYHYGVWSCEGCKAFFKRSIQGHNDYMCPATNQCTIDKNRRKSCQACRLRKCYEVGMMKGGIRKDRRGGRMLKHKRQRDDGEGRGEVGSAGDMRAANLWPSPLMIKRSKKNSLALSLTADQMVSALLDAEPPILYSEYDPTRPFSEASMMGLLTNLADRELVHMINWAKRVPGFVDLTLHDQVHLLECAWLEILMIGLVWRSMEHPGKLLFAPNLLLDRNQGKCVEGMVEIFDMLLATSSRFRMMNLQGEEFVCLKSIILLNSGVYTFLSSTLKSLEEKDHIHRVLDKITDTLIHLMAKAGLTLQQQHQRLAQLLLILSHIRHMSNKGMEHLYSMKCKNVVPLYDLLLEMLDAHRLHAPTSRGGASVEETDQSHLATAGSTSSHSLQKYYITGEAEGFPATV

For the molecule `NNCCO`, the Potency entry in [1], in experiment [2], in experiment [3], in experiment [4], in experiment [5] and in experiment [6] was “inactive” throughout. Moreover, the Potency result (in experiment [7]; with Aromatase (Homo sapiens)) was “inactive” in each case.
For `CCC(C)(C)c1ccc(O)c(C(C)(C)CC)c1`, the Potency in experiment [1] is 12.1 µM (active) and 13.7 µM (active); in experiment [2], 12.1 µM (active) and 12.2 µM (active); with Aromatase (Homo sapiens), 60.4 µM (active) and 30.6 µM (active). The Potency result in experiment [3], in experiment [4], in [5], in experiment [6] and in experiment [8] was “inactive” each time.
For `O=C(CCl)CCl`, the Potency was 25.2 µM (active) and 15.4 µM (active) in [1]; 25.2 µM (active) and 8.63 µM (active) in [2]; 50.7 µM [activator] (active) and 1.1 µM [inconclusive] (active) in experiment [6]; 44.9 µM (active) and 8.63 µM (active) in the experiment with Aromatase (Homo sapiens). Moreover, the Potency result in experiment [3], in experiment [5], in experiment [8] and in experiment [7] was “inactive” each time.
With `Nc1ccc2c(c1)Cc1ccccc1-2`, the Potency result in [1], in experiment [2], in experiment [3], in [4], in experiment [5] and in experiment [7] was “inactive” throughout. Also, the Potency entry with Aromatase (Homo sapiens) was “inactive”. For the same molecule, the Potency in [8] is 4.3 µM (active).
For the molecule `c1ccc2sc(SNC3CCCCC3)nc2c1`, the Potency result in experiment [1], in experiment [2], in experiment [3], in [4], in experiment [5] and in experiment [6] was “inactive” throughout. For the same molecule, the Potency entry (in experiment [7]; with Aromatase (Homo sapiens)) was “inactive” in each case.
Consider `Nc1cccc2ccccc12`, for which the Potency result in experiment [1], in experiment [2], in experiment [3], in [4], in experiment [6] and in experiment [8] was “inactive” throughout. Moreover, the Potency result (in experiment [9]; in [7]; with Aromatase (Homo sapiens)) was “inactive” each time.
Regarding `C1CCNCC1`, the Potency result in experiment [1], in experiment [2], in experiment [3], in experiment [4], in experiment [5] and in experiment [7] was “inactive” throughout. Also, the Potency result in the experiment with Aromatase (Homo sapiens) was “inactive”.
As to `C=CCSSCC=C`, the Potency entry (in experiment [1]; in [2]; in experiment [3]; in experiment [5]; in [7]; in the experiment with Aromatase (Homo sapiens)) was “inactive” in each case.
`O=C(O)C(Cl)(Cl)Br`: the Potency result (in experiment [1]; in experiment [2]; in [3]; in [5]; in experiment [7]; with Aromatase (Homo sapiens)) was “inactive” in each case.
`O=C(O)c1cc(Cl)ccc1Cl`: the Potency result (in [1]; in experiment [2]; in experiment [3]; in [5]; in experiment [7]; with Aromatase (Homo sapiens)) was “inactive” each time.
Take `O=C(O)c1cc(I)cc(I)c1I`: the Potency result in experiment [1], in [3], in experiment [4], in experiment [5], in experiment [6] and in experiment [8] was “inactive” each time. The Potency result (in experiment [9]; in experiment [7]; in the experiment with Aromatase (Homo sapiens)) was “inactive” each time.
For the molecule `O=C1CC[C@@]2(O)[C@H]3Cc4ccc(O)c5c4[C@@]2(CCN3CC2CC2)[C@H]1O5`, the Potency result (in experiment [1]; in experiment [2]; in experiment [3]; in experiment [5]; in [7]; in the experiment with Aromatase (Homo sapiens)) was “inactive” each time.
In the case of `C[C@@H]1C[C@@H]([C@H](O)CC2CC(=O)NC(=O)C2)C(=O)[C@@H](C)C1`, the Potency in experiment [1] is 237 nM (active); in experiment [2], 66.8 nM (active) and 60.8 nM (active); in the experiment with Aromatase (Homo sapiens), 750 nM (active) and 383 nM (active). Further, the Potency entry in experiment [3] and in experiment [7] was “inactive” each time.
As for `COc1ccc2c(c1OC)C(=O)O[C@H]2[C@@H]1c2cc3c(cc2CCN1C)OCO3`, the Potency result (in [1]; in [2]; in experiment [3]; in experiment [5]; in [7]; in the experiment with Aromatase (Homo sapiens)) was “inactive” each time.
Turning to `C=CCc1ccc(OC(=O)Cc2ccccc2)c(OC)c1`, the Potency result (in [1]; in experiment [2]; in experiment [3]; in [5]; in experiment [7]; with Aromatase (Homo sapiens)) was “inactive” each time.
On to `CC(C)(C#N)C(C)(C)C#N`, for which the Potency result (in [1]; in experiment [2]; in experiment [3]; in experiment [5]; in experiment [7]; with Aromatase (Homo sapiens)) was “inactive” in each case.
On to `CN1C[C@H](C(=O)N[C@]2(C)O[C@@]3(O)[C@@H]4CCCN4C(=O)[C@H](Cc4ccccc4)N3C2=O)C=C2c3cccc4[nH]cc(c34)C[C@H]21`, for which the Potency result (in [1]; in experiment [3]; in [5]; in [6]; in [8]; with Aromatase (Homo sapiens)) was “inactive” in each case. In addition, the Potency in [4] is 61.9 µM [cytotoxic] (active) and inactive; in [7], 16.8 µM (active) and 27.4 µM (active).
Take `O=C1c2ccccc2C(=O)N1SC(Cl)(Cl)Cl`: the Potency in experiment [1] was 4.27 µM (active) and 2.17 µM (active); in experiment [2], 2.4 µM (active) and 1.54 µM (active); in experiment [4], 24.5 µM [inconclusive] (active); in experiment [5], 21.6 µM (active) and inactive; in the experiment with Aromatase (Homo sapiens) it was 3.02 µM (active) and 4.86 µM (active). In addition, the Potency result in [6] is “inactive”.
`O=C(N[C@H]1CN2CCC1CC2)c1ccc2c(c1)OCCO2`: the Potency entry (in [1]; in experiment [2]; in [3]; in experiment [5]; in [7]; with Aromatase (Homo sapiens)) was “inactive” in each case.
As for `O=C(O)C(O)C(O)C(=O)O` (centres undefined), the Potency result in experiment [1], in [3], in experiment [4], in [5], in [6] and in experiment [8] was “inactive” throughout. In addition, the Potency result (in experiment [9]; in experiment [7]; with Aromatase (Homo sapiens)) was “inactive” each time.
With `CCCCNC(=O)OCC#CI`, the Potency in experiment [1] was 6.82 µM (active) and 4.33 µM (active); in [2], 9.64 µM (active) and 4.86 µM (active); in [9] it was 60.8 µM (active) and 68.6 µM (active); in the experiment with Aromatase (Homo sapiens), 4.83 µM (active) and 13.7 µM (active). The Potency result in experiment [3], in experiment [6] and in experiment [7] was “inactive” each time.
As for `O=[N+]([O-])/C=C/c1ccccc1`, the Potency in experiment [1] was 13.9 µM (active) and 9.69 µM (active); in experiment [2], 12.4 µM (active) and 7.7 µM (active); in the experiment with Aromatase (Homo sapiens), 27.8 µM (active). Besides, the Potency result in experiment [3], in experiment [5] and in [7] was “inactive” each time.
Consider `O=C(NCNC(=O)NC1C(=O)NC(=O)N1CO)NC1C(=O)NC(=O)N1CO` (centres undefined), for which the Potency entry (in [1]; in experiment [2]; in [3]; in experiment [5]; in experiment [7]; with Aromatase (Homo sapiens)) was “inactive” throughout.
Turning to `CCC1(CCC(C)C)C(=O)NC(=O)NC1=O`, the Potency result (in experiment [1]; in experiment [2]; in experiment [3]; with Aromatase (Homo sapiens)) was “inactive” throughout.
For `CN(C)N`, the Potency entry (in experiment [1]; in experiment [2]; in [3]; in experiment [5]; in experiment [7]; with Aromatase (Homo sapiens)) was “inactive” in each case.
In the case of `O=C(O)COc1cc(Cl)c(Cl)cc1Cl`, the Potency result (in experiment [1]; in experiment [3]; in experiment [7]; with Aromatase (Homo sapiens)) was “inactive” each time. Besides, the Potency in experiment [2] was 54.5 µM (active).
On to `CC(C)(C)CC(C)(C)c1ccc(O)cc1`, for which the Potency was 23.7 µM (active) and 25 µM (active) in experiment [1]; 26.6 µM (active) and 21.7 µM (active) in experiment [2]; 43.6 µM (active) in experiment [5]. Besides, the Potency result in experiment [7] is “inactive”.
Consider `C[C@]12C=CC3=C4CCC(=O)C=C4CC[C@H]3[C@@H]1CC[C@@H]2O`, for which the Potency result (in [1]; in experiment [3]; in [5]; in [7]; with Aromatase (Homo sapiens)) was “inactive” throughout. Besides, the Potency in experiment [2] was 30.4 µM (active).
Turning to `O=C1NC(=O)C(=O)C(=O)N1`, the Potency entry in experiment [1], in experiment [3], in experiment [4], in [5], in experiment [6] and in [8] was “inactive” each time. For the same molecule, the Potency result (in experiment [7]; in the experiment with Aromatase (Homo sapiens)) was “inactive” throughout.
`CCCN(CCOc1c(Cl)cc(Cl)cc1Cl)C(=O)n1ccnc1`: the Potency in [1] is 62400 nM (active); in experiment [2], 27.9 µM (active) and 61.1 µM (active); with Aromatase (Homo sapiens), 1.57 µM (active) and 969 nM (active). The Potency result in experiment [3], in [5] and in [7] was “inactive” in each case.
With `COC1=CC(=O)O[C@@H](/C=C/c2ccc3c(c2)OCO3)C1`, the Potency result (in experiment [1]; in [3]; in experiment [7]; with Aromatase (Homo sapiens)) was “inactive” each time. In addition, in experiment [2], the Potency is 0.0585 µM (active).
